Structures are written as SMILES. Among all 2,300 compounds or so, about 1,200 (52%) were called active. Inconclusive results (about 34%) are left out. Calls come from the whole dose curve; as a rule, active = well fitted inhibition curve with a large enough effect; inconclusive = small, poorly fitted or top-dose-only effect, or effect the other way; inactive = no such curve, though single readings can be large or run the other way. So high a share suggests a set chosen from earlier hits. Some of the results follow.
Potency is the fitted concentration of half-maximal effect.

This assay can be described thus: Confirmation screen for delayed death inhibitors of the malarial parasite plastid, 48 hour incubation. Note: nearly all actives have a fitted effect of over 65% in size. As to conditions: P. falciparum-infected erythrocytes, luciferase growth; series mostly up to 28.7 µM. In outline:
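Single-generation (48 h, 37 C) exposure of integrated firefly luciferase-reporter P. falciparum in red cells, 0.1% parasitemia at 2% hematocrit, Albumax-supplemented RPMI. Falling luciferase signal marks parasite growth inhibition.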
With `Cc1oc(/C=N/NS(=O)(=O)c2ccccc2)cc1Br`, the Potency result was “inactive”.

Turning to `CCOC(=O)c1ccc(Nc2nc(=O)c3cccnc3s2)cc1`, the Potency result was “inactive”.

With `COc1cc(/C=C/C(=O)c2ccc(Cl)s2)cc(OC)c1O`, the Potency was 14.1 µM (active).

Turning to `COc1ccccc1OCC(=O)NNc1c2ccccc2nc2ccccc12`, the Potency was 10 µM (active).

With `O=[N+]([O-])c1cncc([N+](=O)[O-])c1Nc1cccc(O)c1`, the Potency was 12.6 µM (active).

Take `COc1ccc(-c2c(C(C)=O)c(C)n(C)c2C)cc1`: the Potency was 12.6 µM (active).

For `Cc1ccc(C(=O)NC2CCCC2)cc1S(=O)(=O)N1CCCCC1`, the Potency is 11.2 µM (active).

As to `CC1(C)COC(/C=C/c2cccc([N+](=O)[O-])c2)=N1`, the Potency was 14.1 µM (active).

With `O=C(Nn1c(-c2ccccc2)nc2ccccc2c1=O)c1ccco1`, the Potency entry was “inactive”.

Regarding `N#CCCn1nc(-c2ccc(Cl)cc2)cc1Nc1ccccc1NC(=O)C(F)(F)F`, the Potency result is “inactive”.

Turning to `CC(C)(C(=O)N[C@H](CO)c1ccccc1)C(=O)N[C@H](CO)c1ccccc1`, the Potency result is “inactive”.

`CCOc1ccc(S(=O)(=O)N2CCN(C(=O)CCOc3ccccc3C)CC2)cc1`: the Potency was 12.6 µM (active).

As for `O=C(CCl)Nc1ccc(Sc2ccc(NC(=O)CCl)cc2)cc1`, the Potency was 2.51 µM (active).

`COc1ccc2c(c1)c(CC(=O)Nc1nnc(C3CC3)s1)c(C)n2C(=O)c1ccc(Cl)cc1`: the Potency is 14.1 µM (active).

Take `COc1cccc(NC(=O)CSc2nc3ccccc3nc2N2CCCC2)c1`: the Potency was 14.1 µM (active).

For `NC(=O)COc1ccc(NC(=O)CC23CC4CC(CC(C4)C2)C3)cc1`, the Potency is 11.2 µM (active).

`O=S(=O)(CC(CN1CCCCC1)N1CCCCC1)c1ccccc1` (stereo not given): the Potency is 11.2 µM (active).

As for `COc1ccc(S(=O)(=O)NCc2ccco2)cc1-c1nnc2c3ccccc3c(C)nn12`, the Potency was 11.2 µM (active).

In the case of `CCc1ccccc1Nc1nc(N)nc(COC(=O)CCNS(=O)(=O)c2ccccc2)n1`, the Potency was 12.6 µM (active).

On to `O=C(NC1CCN(Cc2ccccc2)CC1)C1CCN(c2nnc(-n3cccc3)s2)CC1`, for which the Potency was 10 µM (active).

In the case of `C/C(N)=C(/C#N)C(=O)COC(=O)c1cc(C)n(-c2ccc(F)cc2)c1C`, the Potency was 10 µM (active).

With `Cc1ccc(Nc2cc(C)nc3ccc(C)cc23)cc1`, the Potency is 10 µM (active).

In the case of `CCCCNC(=O)c1onc(CSc2ccccc2C)c1C(=O)O`, the Potency entry is “inactive”.

As to `CC(C)(C)OC(=O)NCCCCCNC(=O)c1[nH]cnc1C(=O)Nc1nccs1`, the Potency is 10 µM (active).

On to `Cc1ccc(/C=C/c2ccc(N(C)C)cc2)[n+](C)c1`, for which the Potency was 1.26 µM (active).

With `Cc1c(OC(C)C(=O)NCC2CCC(C(=O)O)CC2)ccc2c1oc(=O)c1ccccc12` (stereo not given), the Potency is 14.1 µM (active).

`COc1ccc(-c2oc3ncn(Cc4ccco4)c(=N)c3c2-c2ccc(OC)cc2)cc1`: the Potency was 7.94 µM (active).

For the compound `Cc1cc(=O)oc2ccc(OCC(=O)N3CCc4ccccc43)cc12`, the Potency was 10 µM (active).

Turning to `COc1ccc(Cl)cc1NC(=O)C(C)NC(c1ccccc1)c1ccccc1` (stereo not given), the Potency is 8.91 µM (active).

Consider `COc1ccc2cc3cc(C(=O)Nc4ccc5c(c4)OCO5)oc3nc2c1`, for which the Potency was 5.01 µM (active).

With `O=C(N/N=C/c1ccc([N+](=O)[O-])cc1)c1cccc(N2CCCC2=O)c1`, the Potency was 11.2 µM (active).

For the compound `COc1ccc(C(=O)NC(=S)N(C)C2CCCCC2)cc1`, the Potency result is “inactive”.

Take `COC(=O)c1ccc(CSc2ccccc2C)o1`: the Potency entry was “inactive”.

As to `COc1ccccc1C(=O)Nc1ccc2nc3n(c(=O)c2c1)CCCC3`, the Potency was 11.2 µM (active).

`CCc1ccc(C2c3[nH]c4ccccc4c3CCN2C(=O)c2cc(C)nn2C)cc1` (stereo not given): the Potency is 5.01 µM (active).

Turning to `CC(=O)O[C@@]12CO[C@@H]1C[C@H](O)[C@@]1(C)C(=O)[C@H](O)C3=C(C)[C@@H](OC(=O)C(O)[C@@H](NC(=O)OC(C)(C)C)c4ccccc4)C[C@@](O)([C@@H](OC(=O)c4ccccc4)[C@H]21)C3(C)C` (stereo not given in full), the Potency was 0.141 µM (active).

Turning to `Cc1cccc(NC(=O)Cc2coc3ccc4ccccc4c23)n1`, the Potency was 12.6 µM (active).

On to `O=C(CSc1nc2ccccc2n1-c1ccccc1)Nc1ncc(Cl)cc1Cl`, for which the Potency was 11.2 µM (active).

With `CC(C)n1nc(C(=O)Nc2cccc(S(=O)(=O)NCc3ccco3)c2)c2ccccc2c1=O`, the Potency is 11.2 µM (active).

Take `Cc1ccc(S(=O)(=O)C2(C(=O)N3CCCCCC3)CC2)cc1`: the Potency entry is “inactive”.

`Cc1ccc(SCC(=O)Nc2ccccc2C(=O)O)cc1`: the Potency entry is “inactive”.

On to `CC(=O)N1CN(C2CCCC2)Cc2c1sc1c2CCCC1`, for which the Potency was 14.1 µM (active).

Take `CCOC(=O)C1(CCc2ccccc2)CCN(Cc2ccccn2)CC1`: the Potency is 4.47 µM (active).

As for `Nc1c(C(=O)CSc2nc3ccccc3o2)c(=O)[nH]c(=O)n1C1CC1`, the Potency is 14.1 µM (active).

In the case of `O=C(CCl)Nc1c2c(nn1-c1ccccc1)CSC2`, the Potency was 2.51 µM (active).

In the case of `COc1ccccc1N(Cc1ccccc1)S(=O)(=O)c1cccc(C(=O)Nc2ccccn2)c1`, the Potency was 8.91 µM (active).

Regarding `CCC(CC)COC(=O)C1=C(C)NC(=O)NC1c1ccccc1Br` (stereo not given), the Potency is 12.6 µM (active).

Turning to `CC[n+]1ccccc1/C=C/c1ccc(N(C)C)cc1`, the Potency was 2.24 µM (active).

For `CCOC(=O)C1CCCN(C(=O)c2cc3cc4ccc(OC)cc4nc3o2)C1` (stereo not given), the Potency was 11.2 µM (active).

Take `CCN1CCCC1CNC(=O)c1ccc2c(c1)N(Cc1ccccc1F)C(=O)c1ccccc1S2(=O)=O` (stereo not given): the Potency was 5.01 µM (active).

For the compound `CN(CCNC(=O)c1ccc(CS(=O)(=O)c2ccc(Br)cc2)o1)CCc1ccccc1`, the Potency was 4.47 µM (active).

As for `O=C(c1cc(COc2cccc(C(F)(F)F)c2)on1)N1CCC(Oc2cccnc2)CC1`, the Potency was 12.6 µM (active).

As for `CC(C)(C)C1C/C(=C/c2ccccn2)C(=O)/C(=C/c2ccccn2)C1` (stereo not given), the Potency is 0.316 µM (active).

Regarding `COc1cc2c(cc1OC)CN(C(=O)c1cccc(S(=O)(=O)N3CCc4ccccc43)c1)CC2`, the Potency is 11.2 µM (active).

For the compound `O=C(O)c1ccccc1NS(=O)(=O)c1cccc(-n2sc3ccccc3c2=O)c1`, the Potency is 15.8 µM (active).

Consider `NNC(=O)CSc1nc(-c2ccccc2)cn1-c1ccccc1`, for which the Potency result was “inactive”.

In the case of `CC(=O)Nc1cccc(C(=O)/C=C/c2ccc(Br)cc2)c1`, the Potency was 14.1 µM (active).

For the compound `O=C(CSc1nc(-c2ccccc2)cs1)Nc1cccc([N+](=O)[O-])c1`, the Potency result is “inactive”.

Regarding `COC(=O)C1C(=O)C2=C(CC1C)NC(C)=C(C(=O)OCCOc1ccccc1)C2c1ccc(C)o1` (stereo not given), the Potency is 14.1 µM (active).

In the case of `CCOc1ccc(NC(=O)C[n+]2ccc(N(C)C)cc2)cc1`, the Potency was 2.51 µM (active).

As to `O=c1oc2ccccc2c(O)c1CN1CCCCC1`, the Potency result was “inactive”.

For `CN(Cc1ccccc1Cl)C(=O)C1CCC(=O)N(CCc2cccc(F)c2)C1` (stereo not given), the Potency was 11.2 µM (active).

Consider `O=C(CN1CCCCC1)N/N=C/c1ccc(Cl)cc1`, for which the Potency result was “inactive”.

`CCC(=O)Nc1cccc(C(=O)/C=C/c2cc(Br)ccc2OC)c1`: the Potency is 10 µM (active).

Turning to `O=S(=O)(c1ccc(Cl)c(NC(=S)N/N=C/c2ccc(O)cc2)c1)N1CCOCC1`, the Potency was 11.2 µM (active).

As to `CCCCN(CCCC)CCC(O)c1cc2c(Cl)cc(Cl)cc2c2cc(C(F)(F)F)ccc12` (stereo not given), the Potency is 0.0316 µM (active).

As to `COC(=O)CC1C(=O)NCCN1C(=S)Nc1ccc(F)cc1` (stereo not given), the Potency is 14.1 µM (active).

For the compound `O=S(=O)(c1ccc(OCc2ccc(Br)cc2)cc1)N1CCOCC1`, the Potency was 11.2 µM (active).

In the case of `N#Cc1cccc(NC(=O)Cn2c3[n+](c4ccc(C(F)(F)F)cc42)CCCCC3)c1`, the Potency was 4.47 µM (active).

Turning to `O=C1c2cccc3cc([N+](=O)[O-])cc(c23)C(=O)N1CCN1CCCC1`, the Potency is 10 µM (active).

`CCN1CCC(Nc2ccnc3cc(Cl)ccc23)CC1`: the Potency is 0.126 µM (active).

Consider `Cc1cccc(NC(=O)C(C)Sc2nc3ccccc3c(=O)n2CCCN2CCOCC2)c1` (stereo not given), for which the Potency was 12.6 µM (active).

As for `CCC1CCCCN1CCCNC(=O)CNC(=O)c1nn(-c2ccc(OC)c(Cl)c2)c(=O)c2ccccc12` (stereo not given), the Potency was 11.2 µM (active).

In the case of `C=CCNC(=O)c1onc(CSc2cc(C)cc(C)c2)c1C(=O)O`, the Potency entry was “inactive”.

In the case of `Cc1[nH]c2ccccc2c1/C=N/NC(=O)CNC(=O)Cc1ccccc1`, the Potency result was “inactive”.

For `Clc1cccc(OCCCCCN2CCOCC2)c1`, the Potency result was “inactive”.

Regarding `CCCc1nnc(NC(=O)c2nc(S(=O)(=O)Cc3cccc(C)c3)ncc2Cl)s1`, the Potency result is “inactive”.

Turning to `Cc1oc2c(c1C(=O)N1CCOCC1)C(=O)c1ccccc1C2=O`, the Potency was 2 µM (active).

Turning to `CC(=O)N1c2ccc(S(=O)(=O)NCCC(=O)NC3CCCC(C)C3C)cc2CC1C` (stereo not given), the Potency is 15.8 µM (active).

Take `COc1ccc(Cn2c(O)c(C=Nc3ccc(O)cc3)c3ccccc3c2=O)cc1`: the Potency was 10 µM (active).

Turning to `CSC1=NC(C)(C)C=C(/C=C/c2ccc(Cl)cc2Cl)N1`, the Potency is 1.78 µM (active).

On to `Cc1cc[n+]2cc(-c3cccc([N+](=O)[O-])c3)c(-c3cccc([N+](=O)[O-])c3)cc2c1`, for which the Potency was 0.631 µM (active).

On to `N#C/C(=C\C=C\c1ccccc1[N+](=O)[O-])C(=O)NC1CCCCC1`, for which the Potency was 4.47 µM (active).

In the case of `COc1ccccc1-n1c(SCC(=O)Nc2cc(C)on2)nc2c([nH]c3ccccc32)c1=O`, the Potency is 8.91 µM (active).

With `Cc1ccc(NC(=O)CSc2nc3ccccc3c(=O)n2CCCN2CCCCC2)cc1Cl`, the Potency is 7.94 µM (active).

Regarding `COc1ccccc1NC(=O)c1oc2ccccc2c1NC(=O)C1CC1`, the Potency is 8.91 µM (active).

Turning to `COc1ccc(C(=O)NC2CCCc3c2cnn3-c2cccc(C)c2C)o1` (stereo not given), the Potency is 12.6 µM (active).

In the case of `Cc1onc(-c2ccccc2Cl)c1C(=O)N1CCC(Cc2ccccc2)CC1`, the Potency was 15.8 µM (active).

For `CC(C)OCCCNc1ncnc2c1[nH]c1ccc(F)cc12`, the Potency is 4.47 µM (active).

As to `Cc1ccc(S(=O)(=O)Nc2cccc3cccnc23)cc1`, the Potency was 7.08 µM (active).

As for `O=C(C[C@@H]1C/C=C\CC[C@@H](Cc2ccc(F)cc2)C(=O)OC[C@@H]2CCCN2C1=O)NCCO`, the Potency was 12.6 µM (active).

Consider `COc1ccc(-c2c(-c3cc(OC)cc(OC)c3)n(C)c3ccc(-c4ccc5[nH]ccc5c4)cc23)cc1`, for which the Potency was 8.91 µM (active).

With `Cc1ccc(S(=O)(=O)N2CCN(c3ccc(C(=O)N4CCOCC4)cc3[N+](=O)[O-])CC2)cc1`, the Potency is 7.08 µM (active).

`CCOC(=O)CSc1nnc(NC(=O)c2cccc([N+](=O)[O-])c2)s1`: the Potency was 12.6 µM (active).

Turning to `CC(=O)N1CCSc2ccc(S(=O)(=O)Nc3ccc(C)cc3)cc21`, the Potency is 10 µM (active).

The record behind these values is PubChem BioAssay AID504850 (National Center for Advancing Translational Sciences (NCATS), 2011).
